# NOMO-1 viab – NOMO-1 AML cell viability reduction, primary screen, STK33 inhibitor project, CellTiter-Glo luminescence | AID 2330, 2010 | 37,000 tested, 7.5% active | NOMO-1 AML viability, 72 h | inhibition, % (test concentration not listed); in the data active means inhibition above about 80%; inconclusive means no clear call, values can overlap the other calls
# Hedgehog inh – Hedgehog pathway signaling inhibitors, primary screen, luminescence, Shh-LIGHT2 cells, Gli-luciferase; inhibition, % (concentration not given with the values); 22,000 tested, 2.1% active; Shh-LIGHT2 Gli-luciferase reporter, 30 h;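 active means mean inhibition across valid replicates above about 65%, limit read from the data; inconclusive means mean under the limit, yet half or more replicates past it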;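 further: pathway switched on by Shh-conditioned medium diluted 1 in 25 in low serum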
# PD-1 reverse act – activators reversing PD-1 mediated T-cell inhibition, primary screen, luminescence, primary human CD4 T cells, PD-L1 beads; CellTiter-Glo 96 h; activation, % (test concentration not listed); 29,000 tested, under 10 active; call rule not given here;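 further: 0% = median vehicle wells and 100% = positive control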
# An asterisk follows results filed as active; ? = inconclusive; / = no result shown. The list is not random: actives were taken first. Their share in the collection is about 7.7%.
SMILES,NOMO-1 viab,Hedgehog inh,PD-1 reverse act
Cc1cc(NC(=O)CN(c2ccc(Cl)c(C(F)(F)F)c2)S(C)(=O)=O)ccc1Br,103*,/,-11
CC(CC(O)C1OC1(C)C)[C@@H]1CCC2(C)C3=CCC4C(C)(C)C(=O)CCC4(C)C3CC[C@@]12C (some centres not stated),101*,23,/
Cc1cc(C(=O)Nc2cccc3c2O[C@H](CN(C)Cc2ccc(Oc4ccccc4)cc2)[C@@H](C)CN([C@H](C)CO)C3=O)n(C)n1,111*,?,-5
CN(CC(=O)Nc1ccc(F)cc1F)S(=O)(=O)c1ccccc1,36,/,3
COc1ccc(NC(=O)Nc2ccc3c(c2)CC(=O)N([C@H](C)CO)C[C@H](C)[C@H](CN(C)CC2CCCCC2)O3)cc1,61,/,/
CC(=O)O[C@@H]1CC2C(C)(C)C(=O)C=C[C@]2(C)C2CC[C@@]3(C)[C@H](c4ccoc4)OC(=O)[C@H]4O[C@]43[C@@]21C (some centres not stated),58,54,/
C[C@H](CO)N1C[C@H](C)[C@@H](CN(C)Cc2ccc3c(c2)OCO3)Oc2c(NC(=O)Nc3ccc(C(F)(F)F)cc3)cccc2C1=O,104*,13,/
CC1(C)CC[C@]2(C(=O)O)CC[C@]3(C)C(=CCC4[C@@]5(C)CC[C@H](O[C@@H]6O[C@H](C(=O)O)[C@@H](O[C@@H]7OC[C@@H](O)[C@H](O)[C@H]7O)[C@H](O)[C@H]6O)C(C)(C)C5CC[C@]43C)C2C1 (some centres not stated),116*,105*,-9
O=C(/C=C/c1ccccc1)OC[C@H]1O[C@@H](O[C@@H]2CC(C(=O)O)=C[C@@H](O)[C@H]2O)[C@H](O)[C@@H](O)[C@@H]1O,/,-12,/
C[C@@H]1CN([C@H](C)CO)C(=O)c2cc(NC(=O)Nc3ccc(C(F)(F)F)cc3)ccc2O[C@H]1CN(C)Cc1ccc(Cl)c(Cl)c1,123*,/,-10
NC(N)=NC(=O)c1nc(Cl)c(N)nc1N,31,-12,/
CCN(CC)C(=S)Sc1ncnc2sc3c(c12)CCCC3,125*,90*,-3
COc1ccc(-n2c(SCC(N)=O)nnc2-c2cccnc2)cc1,14,/,0
C[C@@H]1O[C@@H](O[C@H]2[C@H](O[C@H]3[C@H](O[C@H]4CC[C@@]5(C)C(CC[C@]6(C)C5CC=C5[C@@H]7CC(C)(C)C[C@@H](O)[C@]7(C)CC[C@]56C)[C@@]4(C)CO)O[C@H](C(=O)O)[C@@H](O)[C@@H]3O)OC[C@H](O)[C@@H]2O)[C@H](O)[C@H](O)[C@H]1O (some centres not stated),18,23,0
COc1ccc(NC(=O)Nc2cccc3c2O[C@H](CN(C)Cc2ccc(C(F)(F)F)cc2)[C@H](C)CN([C@@H](C)CO)C3=O)cc1,47,-20,0
C=C(C)[C@@H]1CC[C@]2(C(=O)O)CC[C@]3(C)[C@H](CCC4[C@]5(C)C(CC[C@]43C)[C@@](C)(CO)[C@@H](O)[C@@H]5C(=O)O)C12 (some centres not stated),9,-42,-1
Cc1c(Br)c([N+](=O)[O-])nn1CC(=O)Nc1cc(F)ccc1F,3,/,0
C[C@@H]1CN([C@@H](C)CO)C(=O)c2cccc(NC(=O)Nc3ccc4c(c3)OCO4)c2O[C@@H]1CN(C)CC1CCCCC1,15,-64,0
C[C@H]1CN([C@@H](C)CO)C(=O)c2cccc(NC(=O)NC3CCCCC3)c2O[C@H]1CN(C)Cc1ccc(C(=O)O)cc1,13,-6,1
C[C@H]1CN([C@@H](C)CO)C(=O)c2cccc(NC(=O)Nc3ccc(F)cc3)c2O[C@H]1CN(C)S(=O)(=O)c1ccc(F)cc1,20,83*,1
C[C@@H]1CN([C@@H](C)CO)C(=O)c2cccc(NC(=O)Nc3ccc4c(c3)OCO4)c2O[C@@H]1CN(C)Cc1ccc(Oc2ccccc2)cc1,95*,56,-4
Nc1ncnc(Oc2cccc3cccnc23)c1[N+](=O)[O-],108*,/,-11
COc1ccc(NC(=O)N(C)C[C@H]2Oc3c(NC(=O)Nc4ccc(C(F)(F)F)cc4)cccc3C(=O)N([C@@H](C)CO)C[C@@H]2C)cc1,42,28,/
CCc1ccc(OCC(=O)Nc2sc3c(c2C(N)=O)CCCC3)c(Br)c1,10,/,1
CNC(=O)CCC(=O)Nc1ccc(C(=O)OC)cc1,15,/,4
SMILES,NOMO-1 viab,Hedgehog inh,PD-1 reverse act
O=[N+]([O-])c1nn(-c2ccccc2)n(O)c1=NCc1ccco1,34,/,-2
C[C@@H]1CCCCO[C@@H](CN(C)S(=O)(=O)c2ccc(Cl)cc2)[C@@H](C)CN([C@H](C)CO)C(=O)c2cc(NS(=O)(=O)c3cccs3)ccc2O1,57,49,-8
Cc1ccc(NC(=O)CC2Sc3ccc(C(F)(F)F)cc3NC2=O)c([N+](=O)[O-])c1 (configuration not stated),13,/,3
C[C@@H]1CN([C@H](C)CO)C(=O)c2cccc(NC(=O)Nc3cccc4ccccc34)c2O[C@@H]1CN(C)Cc1ccc(-c2ccccc2)cc1,107*,-41,-4
COC(=O)c1ccc(NC(=O)CSC(=S)N2CCOCC2)cc1,16,68*,4
O=C(CN(C1CCCCC1)S(=O)(=O)c1ccc(Cl)cc1)Nc1ccccc1F,37,/,0
C[C@H](CO)N1C[C@H](C)[C@H](CN(C)Cc2ccc(Cl)c(Cl)c2)Oc2c(NC(=O)Nc3ccccc3)cccc2C1=O,68,-5,-4
C[C@H](CO)N1C[C@H](C)[C@H](CN(C)Cc2ccc3c(c2)OCO3)Oc2ccc(NC(=O)Cc3cn(C)c4ccccc34)cc2C1=O,92*,24,-2
O=C(CSc1nc2sc3c(c2c(=O)n1Cc1ccco1)CCC3)c1ccccc1,31,/,-1
CC(N=Cc1c(O)ccc2ccccc12)C12CC3CC(CC(C3)C1)C2 (configuration not stated),101*,?,1
O=C(CNS(=O)(=O)c1ccccc1)Nc1cccc(F)c1,-2,/,-1
CCOc1cc(S(=O)(=O)NCc2cccnc2)ccc1Cl,28,/,1
Nc1ccccc1CC(c1c[nH]c2ccccc12)c1c[nH]c2ccccc12,64,/,0
CC(=O)Nc1ccc(S(=O)(=O)N2CCCCC2C)cc1 (configuration not stated),11,-2,1
Cn1c(SCc2ccc(C(F)(F)F)cc2)nnc1-c1ccc(OCC(F)(F)F)nc1,28,74*,0
Cc1ccc(N(C(C)C(=O)Nc2ccccc2F)S(C)(=O)=O)cc1 (configuration not stated),22,/,0
C[C@@H]1O[C@@H](O[C@@H]2[C@@H](O)[C@H](O[C@@H]3[C@@H](O)[C@@H](O)[C@H](O[C@H]4[C@H](OC(=O)[C@]56CCC(C)(C)C[C@H]5C5=CCC7[C@@]8(C)C[C@H](O)[C@H](O[C@@H]9O[C@H](C(=O)O)[C@@H](O)[C@H](O)[C@H]9O)[C@@](C)(CO)C8[C@H](O)C[C@@]7(C)[C@]5(C)C[C@H]6O)OC[C@H](O)[C@@H]4O)O[C@H]3C)OC[C@H]2O)[C@H](O)[C@H](O)[C@H]1O (some centres not stated),19,-3,3
C[C@@H]1CN([C@H](C)CO)C(=O)c2cccc(NC(=O)Nc3ccccc3)c2O[C@@H]1CN(C)Cc1ccc(Cl)c(Cl)c1,?,25,-4
Cc1ccc(OCC(=O)Nc2cccc3ncccc23)c(C)c1,36,/,0
CCOC(=O)c1sc(SCCS(=O)(=O)c2ccc(Cl)cc2)c2c1CCCC2=O,30,16,0
CCCc1c(Cc2c(F)cccc2Cl)c(=O)oc2cc(O)ccc12,120*,55,-4
C[C@H](CO)N1C[C@H](C)[C@H](CN(C)C(=O)NC2CCCCC2)Oc2ccc(NC(=O)Nc3ccc(C(F)(F)F)cc3)cc2C1=O,63,20,-4
